# Measured values reported in PubChem BioAssay AID488969 (Vanderbilt High Throughput Screening Facility, 2010).
# In all, about 110,000 compounds were measured (“z-score”: median about -0.1, highest 2% from about 2 on). Many of the other results were omitted from the sample, so the highest values are more common in it than they were. Activity calls are given as the source filed them.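 Rule for the calls: active = z-score in the third read window above 3 or below -3; inactive = the rest.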
# Molecular target: Metabotropic glutamate receptor 8 (Rattus norvegicus) (UniProt P70579)
# Assay: mGluR8 Gi/Go-coupled signaling modulation – cell-based, rat, thallium flux, HTS, primary screen (AID 488969)
# Conditions: HEK293 rat mGluR8, GIRK (G protein-gated inwardly rectifying potassium channel) thallium flux, FluoZin2; at 10 µM; stronger effect = higher value; submaximal glutamate (EC20) added with thallium
# Chain of Metabotropic glutamate receptor 8 (Rattus norvegicus) (P70579 whole entry, looked up): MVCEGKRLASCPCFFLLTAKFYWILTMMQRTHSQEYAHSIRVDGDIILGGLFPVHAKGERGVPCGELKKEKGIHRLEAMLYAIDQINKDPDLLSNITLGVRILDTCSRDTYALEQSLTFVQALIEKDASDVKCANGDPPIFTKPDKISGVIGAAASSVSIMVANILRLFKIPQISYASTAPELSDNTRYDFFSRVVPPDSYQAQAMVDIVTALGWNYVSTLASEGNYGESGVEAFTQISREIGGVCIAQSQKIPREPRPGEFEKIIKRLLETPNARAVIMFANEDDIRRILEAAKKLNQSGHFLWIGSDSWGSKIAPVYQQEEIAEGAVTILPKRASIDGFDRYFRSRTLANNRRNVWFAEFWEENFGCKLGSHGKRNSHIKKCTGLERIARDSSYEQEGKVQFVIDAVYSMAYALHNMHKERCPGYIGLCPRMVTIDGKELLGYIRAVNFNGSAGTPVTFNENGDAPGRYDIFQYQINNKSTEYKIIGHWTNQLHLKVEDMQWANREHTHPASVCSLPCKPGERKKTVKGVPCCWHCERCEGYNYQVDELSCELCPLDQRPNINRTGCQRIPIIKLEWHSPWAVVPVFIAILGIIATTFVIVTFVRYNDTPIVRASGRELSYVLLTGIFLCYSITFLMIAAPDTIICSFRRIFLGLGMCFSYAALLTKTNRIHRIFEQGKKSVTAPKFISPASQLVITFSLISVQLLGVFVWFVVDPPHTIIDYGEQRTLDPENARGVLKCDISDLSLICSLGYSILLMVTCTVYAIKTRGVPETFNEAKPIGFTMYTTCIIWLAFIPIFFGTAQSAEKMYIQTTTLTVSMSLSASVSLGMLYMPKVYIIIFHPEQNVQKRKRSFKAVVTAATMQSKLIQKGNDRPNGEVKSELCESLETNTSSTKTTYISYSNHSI
row,Structure (SMILES),z-score
1,O=C(CSc1nnnn1C1CCCCC1)NCc1ccco1,-0.228
2,CC(=O)Oc1c(C(=O)c2nnc(C)o2)c(=O)n(Cc2ccccc2)c2ccccc12,2.07
3,Cc1cc(C)nc(-n2nc(C)cc2NC(=O)CNC(C)c2ccccc2)n1 (stereo not given),0.124
4,COc1cccc(C(=O)/C=C/c2ccc(SC)cc2)c1,0.0506
5,CCC1(CC)C(=O)N(C)C(=O)NC1=NCc1ccccc1,0.146
6,S=C(c1ccccc1)N1CCCc2ccccc21,-0.863
7,Cc1occc1-c1nnc(SCC(=O)N(C)CCC#N)n1N,0.286
8,CN=c1scc(C)n1/N=C/c1ccc(O)c(O)c1O,-0.648
9,CC(C)CNC(=S)NNC(=O)c1ccc(OC(F)F)cc1,-0.0885
10,O=C(Cn1cncc1-c1ccc([N+](=O)[O-])cc1)Nc1cccc2ccccc12,-0.199
11,Cc1ccc(-c2cc(C(=O)Nc3cc(C)on3)c3ccccc3n2)cc1,-0.321
12,CCCCOC(=O)c1ccc(NC(=S)NC(=O)c2c(Cl)cnn2C)cc1,11.2 (active)
13,Cc1ccc2nc(SC(C(=O)Nc3ccc(F)cc3)c3ccccc3)[nH]c2c1 (stereo not given),-0.117
14,C=C(C)CNC(=S)N/N=C(\C)c1ccc(Cl)s1,2.26
15,CCC(C)N1CC(C(=O)O)CC1=O (stereo not given),-0.0459
16,CCN(CC)C(=O)CSc1nc2ncccc2[nH]1,1.1
17,COc1ccc(NC(=O)CSc2nnc(Cn3cnc4ccccc43)n2C)cc1,0.66
18,CN(CCc1ccccn1)S(=O)(=O)c1ccccc1F,0.185
19,COCc1cc(C)nc(Nc2ccc(C)cc2C)c1C#N,-0.225
20,O=c1/c(=C/c2ccccn2)sc2nc3ccccc3n12,0.539
21,Cc1ccc(C(=O)NC(=S)Nn2cnnc2)cc1,-0.262
22,O=C(OCC#CCSc1nnc(-c2ccncc2)o1)c1cccs1,-0.0957

row,Structure (SMILES),z-score
1,Cc1cccc(C)c1N1CCc2cn[nH]c21,-0.273
2,Cc1cc(CC(C)C)n(-c2nc3ccccc3c(=O)n2OCC(N)=O)n1,3.83 (active)
3,CC(=O)Oc1ccc2oc(=O)c3c(c2c1)CCCN3C(=O)CN1CCN(c2ncccn2)CC1,-0.26
4,COC(=O)Nc1ccc([N+](=O)[O-])cc1OC,-0.117
5,COc1ccc(NC(=O)C23CCC(C)(C(=O)O2)C3(C)C)cc1 (stereo not given),0.0605
6,CC1CCCCN1CC(=O)NC(=O)NCc1ccccc1 (stereo not given),-0.261
7,CC1CCCCN1S(=O)(=O)c1ccc(NC(=O)c2cccs2)cc1 (stereo not given),-0.377
8,CCc1ccc2nc(N3C(=O)C(O)=C(C(=O)c4ccco4)C3c3cccs3)sc2c1 (stereo not given),-1.1
9,CN1C(=O)c2cccc(N(C)C)c2C1=O,-0.183
10,CCn1c(SCC(N)=O)nc2c(c1=O)C1(CCCC1)Cc1ccccc1-2,5.27 (active)
11,O=C(O)C1C2C=CC(C3CC23)C1C(=O)NCCc1ccccc1 (stereo not given),0.335
12,CCN(C(=O)COC(=O)c1cc(NS(=O)(=O)c2ccc(Cl)c([N+](=O)[O-])c2)ccc1O)C1CCCCC1,2
13,CCOC(=O)c1cc2c(nc1NC(=S)Nc1ccccc1)CC(C)(C)OC2,-0.292
14,CCn1c(NC(=S)Nc2ccccc2)nc2ccccc21,15.2 (active)
15,CCCC(=O)N=C1SC2CS(=O)(=O)CC2N1c1ccc(-c2nc3ccc(C)cc3s2)cc1 (stereo not given),-0.238
16,CC(=O)c1cccc(NC(=O)COC(=O)c2cccc(N3C(=O)c4ccccc4C3=O)c2)c1,0.155
17,CC1CCCC(C)N1C(=O)CSc1nnnn1-c1cccc2c1CCCC2 (stereo not given),-0.621
18,CC(CCc1ccccc1)NC(=O)C(=O)Nc1ccccc1 (stereo not given),-0.109
19,CCCCn1nnc(NC(=S)NC(=O)c2cccs2)n1,0.0688
20,Cc1cc(N2CCOCC2)nc(NCc2ccccc2)n1,-0.0745
21,CCOC(=O)C1CCCN(C(=S)Nc2cccc(Cl)c2C)C1 (stereo not given),-0.429
22,CCN(CC)S(=O)(=O)c1ccc(NC(=O)c2cc(C(=O)OC)cc([N+](=O)[O-])c2)cc1,-0.729

row,Structure (SMILES),z-score
1,Cc1sc2ncnc(NCCc3ccc(S(N)(=O)=O)cc3)c2c1C,0.0936
2,CC(=O)Nc1ccc(C(=O)OC2CCCCC2=O)cc1 (stereo not given),0.0145
3,CC1=CC(C)(C)n2c(O)c(N=NC(N)=S)c3cccc1c32,2.69
4,O=C(CSc1nnc(-c2ccco2)n1-c1ccccc1)N1CCc2ccccc21,0.00192
5,C=CCN(C)CC/C=C1\c2ccccc2CSc2ccccc21,1.99
6,COCCNc1ncnc2c1cnn2-c1ccc(Cl)cc1,0.0016
7,Cc1ccc(C)c(NC(=S)NNC(=O)c2sccc2C)c1,1.53
8,CCOC(=O)C1CCCN(C(=O)CN2C(=O)COc3ccc(C(C)(C)C)cc32)C1 (stereo not given),-1.06
9,Brc1ccc(N=C/C=C/C=C/Nc2ccc(Br)cc2)cc1,0.151
10,CCOC(=O)c1ccccc1NC(=O)c1cn(-c2ccc(OC)cc2)c(=O)c2ccccc12,-0.291
11,Cc1ccc(NC(=S)NCCO)c(C)c1,-0.044
12,CCCCOC(=O)Nc1ccc(C(=O)OCCC)cc1,3.09 (active)
13,C=COCCNC(=O)Nc1ccc(Cl)cc1Cl,0.104
14,Fc1ccc(NC(=S)NCc2ccccc2Cl)cc1,1.74
15,CC(C)(C)C(=O)NC(=S)N1CCOCC1,-0.0566
16,COc1ccc(S(=O)(=O)N(CCN2CCOCC2)Cc2cc(OC)ccc2OC)cc1,-0.389
17,Cc1sc(NC(=O)c2ccco2)c(CN2CCN(c3ccccc3)CC2)c1C,-0.213
18,COc1cc(OC)c(NC(=O)CCNC(=O)Cn2cnc3ccccc3c2=O)cc1Cl,2.94
19,CCN1CCCC1CNc1ncnc2c1[nH]c1ccc(F)cc12 (stereo not given),2.55
20,CC(C)(C)c1nnc(N/N=C/c2ccccc2)n(N)c1=O,2.74
21,O=c1c(O)c(-c2cccs2)oc2ccc(Cl)cc12,14.1 (active)
22,Cc1ccc(S(=O)(=O)N(C)C)cc1NC(=O)COC(=O)c1ccc2c(c1)OCO2,1.63

row,Structure (SMILES),z-score
1,O=C(Cn1c(=O)oc2ccccc21)Nc1nnc(N2CCCCCC2)s1,-0.181
2,Cc1cc2cc3c(cc2nc1SCc1ccc(C(=O)O)cc1)OCCO3,-0.554
3,O=C(N1CCOCC1)N1CCN(C(=O)N2CCOCC2)CC1,-0.108
4,C#CCN(C)CC/C=C1\c2ccccc2CSc2ccccc21,1.63
5,O=C(CN1CCN(c2cccc(C(F)(F)F)c2)CC1)Nc1cccc(C(F)(F)F)c1,1
6,OC(COc1ccc(OCc2ccccc2)cc1)CN1CCOCC1 (stereo not given),-0.0779
7,Cc1ccccc1NC1C=CS(=O)(=O)C1 (stereo not given),-0.358
8,COc1cc(/C=N/NC(=O)COc2c(C)cc([N+](=O)[O-])cc2C)ccc1OC(=O)c1ccccc1,-0.81
9,O=C(CCCn1c(=S)[nH]c2cc3c(cc2c1=O)OCO3)N1CCN(C2CCCCC2)CC1,-0.008
10,O=C(C[n+]1cc(-c2ccc(Cl)c(Cl)c2)n2c1CCC2)OCc1ccccc1,0.0701
11,CC(=O)C(C)Oc1ccc2c3c(c(=O)oc2c1C)CCCC3 (stereo not given),-1.13
12,CC(=O)NNC(=O)CC(=O)Nc1nc(C23CC4CC(CC(C4)C2)C3)cs1,-0.221
13,O=c1[nH]c(-c2cccnc2)nc2ccccc12,-0.073
14,CC(C)CNS(=O)(=O)c1ccc(S(=O)(=O)NC2CCOC(C)(C)C2)cc1 (stereo not given),-0.235
15,CCN(CC)CCCn1c(=S)[nH]c2ccccc2c1=O,0.126
16,CCOCC(=O)Nc1nnc(C2CCCCC2)s1,0.0573
17,O=C1CN(Cc2ccccc2)C(=NCc2ccco2)S1,-0.501
18,CCn1ncc(/C=C/C(=O)Nc2c(C)nn(CC)c2C)c1C,-0.306
19,Nc1nc(SCc2ccc([N+](=O)[O-])cc2)c2ncn(C3OC(CO)C(O)C3O)c2n1 (stereo not given),2.28
20,Clc1cccc(-c2cc3nc4c(c(N5CCNCC5)n3n2)CCCC4)c1,2.71
21,OCc1cc(CO)c(O)c(CCc2ccccc2)n1,0.171
22,COc1ccc(/C=C2\SC(=O)N=C2N)cc1OC,0.0136

row,Structure (SMILES),z-score
1,CC(C)NC(=S)N/N=C/c1ccc(N2CCOCC2)cc1,0.522
2,CC1=CC(=Nc2c(C)n(C)n(-c3ccccc3)c2=O)C=C(C)C1=O,0.433
3,Cc1ccc(-c2ccc(C(=O)O)[nH]2)cc1,2.4
4,Cc1nn(CCC#N)c(NC(=O)c2ccc(Cl)cc2Cl)c1P(=O)(Nc1ccc([N+](=O)[O-])cc1)N1CCOCC1 (stereo not given),-0.0204
5,COC(=O)[C@@H](NC(=O)Nc1ccc2c(c1)OCCO2)C(C)C,0.876
6,CCCCOC(=S)NC(=O)c1sc2ccccc2c1Cl,17.3 (active)
7,O=C(NC1CC1)C1CCCN1S(=O)(=O)c1ccc2ccccc2c1 (stereo not given),-0.112
8,CCOC(=O)Cc1csc(NC(=S)NC(=O)c2ccccc2C)n1,9.08 (active)
9,COc1ccc(Sc2cc(C(F)(F)F)nc(-c3ccccn3)n2)cc1,-0.417
10,O=C(COc1ccc(Br)cc1Br)NC(=S)N1CCCc2ccccc21,4.66 (active)
11,CCC(C)NC(=O)CSc1nc2ccccc2c(=O)n1Cc1ccc(OC)cc1 (stereo not given),3.19 (active)
12,CC1CCCCC1NC(=O)COC(=O)c1ccc2c(c1Cl)C(=O)c1ccccc1C2=O (stereo not given),-0.0566
13,CC(=O)NCCOc1ccc2oc3ccccc3c2c1,-0.506
14,CN(C)c1ccnc(-n2cccc2/C=N/OCc2cccc(F)c2)c1C#N,-0.0405
15,Clc1ccc(Oc2cnc3ccccc3n2)cc1,-0.22
16,Cc1ccc(-n2nnnc2-c2ccco2)cc1,-0.111
17,O=C(OCc1ccccc1)C1=[N+]([O-])OC(C(=O)OCc2ccccc2)C1c1c[nH]c2ccccc12 (stereo not given),-0.556
18,CN(C(=O)c1ccncc1)c1nnc(-c2cnccn2)s1,-0.251
19,CC1CCc2nc(NC(=O)CN3CCN(Cc4ccc5c(c4)OCO5)CC3)sc2C1 (stereo not given),2.47
20,CNC(=S)N1CCN(C(=O)C2CCCO2)CC1 (stereo not given),-0.25
21,CSc1ccccc1C(=O)Nc1cccc(C(C)O)c1 (stereo not given),0.209
22,COc1ccccc1C(=O)Nc1ccc(Oc2ncnc3sc(-c4ccccc4)cc23)cc1,-0.975
